# Source: the supplement of paper PMC3334620
# Whole data set: some 33,000 sequences, median “E-score (-0.5 to 0.5)” near -0.036, cut for the highest 2% near 0.37. For the sample, the highest values were picked, then their nearest neighbours and some sequences at random.
# Target: T1, Yer064c (UniProt P40041)
# T1 sequence: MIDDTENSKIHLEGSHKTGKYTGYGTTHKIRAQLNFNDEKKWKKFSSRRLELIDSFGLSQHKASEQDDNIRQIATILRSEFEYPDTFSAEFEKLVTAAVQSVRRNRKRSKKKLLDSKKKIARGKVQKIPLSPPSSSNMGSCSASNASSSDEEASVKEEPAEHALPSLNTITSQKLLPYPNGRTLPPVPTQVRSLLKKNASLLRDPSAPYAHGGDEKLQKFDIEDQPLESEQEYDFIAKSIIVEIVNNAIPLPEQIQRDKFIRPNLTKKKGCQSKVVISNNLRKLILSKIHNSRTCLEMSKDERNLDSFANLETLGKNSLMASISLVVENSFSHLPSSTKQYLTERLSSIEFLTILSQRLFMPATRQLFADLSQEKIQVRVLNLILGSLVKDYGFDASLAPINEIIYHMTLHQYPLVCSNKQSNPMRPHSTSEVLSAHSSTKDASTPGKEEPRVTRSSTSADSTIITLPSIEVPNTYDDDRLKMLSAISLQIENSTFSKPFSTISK
# Assay: PBM E-score (8-mer binding enrichment) (E-score (-0.5 to 0.5)); higher = stronger / more preferred TF binding
# Details: protein concentration: 200 nM; construct: GST-full length
# Procedure: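 Universal 'all 10-mer' protein binding microarrays (Agilent AMADID 015681) probed with GST-tagged S. cerevisiae TFs (full-length or DBD) made by in vitro transcription/translation (PURExpress), about 100-200 nM. Bound TF was detected with fluorescent anti-GST. Each ungapped 8-mer (which stands for itself and its reverse complement) is scored by the PBM enrichment score (E-score), a modified Wilcoxon-Mann-Whitney statistic from -0.5 to +0.5, computed with the Universal PBM Analysis Suite. Scale: above 0.35 generally sequence-specific binding.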
row,Sequence,PBM E-score
1,CACGACTG,0.238
2,AAGTTCTG,0.0281
3,CACTACCC,0.00286
4,CGTGAGTA,0.323
5,CGACTCCG,0.332
6,GACTCCCA,0.381
7,AACGAGTA,0.171
8,AGGTCGTA,0.0488
9,CAGACCGC,-0.0824
10,ATTCATTA,0.21
11,ACGAGCGA,-0.0924
12,ATACTCAT,0.371
13,CTTGAGTA,0.233
14,CATCACTC,0.0183
15,CACTATGC,0.0417
16,CTCGGAAC,-0.012
17,CAGACGAC,0.137
18,TCGGATCA,-0.0516
19,AATCAAGT,0.268
20,AAGCGACC,-0.161
21,ATGACCGC,-0.075
22,ACTCATGA,0.402
23,ACTCAAGG,0.29
24,GGTCACCA,0.036
25,AGTCTCCC,0.382

row,Sequence,PBM E-score
1,ACACAGTC,0.285
2,AGACTCTC,0.334
3,ATTCATTC,0.122
4,ATGATTTG,0.299
5,ACGAGTTG,-0.0661
6,CGTACGTC,-0.241
7,GGACCTAC,-0.132
8,ACTCATTG,0.382
9,GACTATAA,0.389
10,AATGACGA,0.0304
11,AGGAGTTG,-0.0388
12,GAGAATTA,-0.167
13,AATAGTCC,0.241
14,CGATGTGA,0.103
15,AGCGTTAG,-0.0809
16,CCGGCTTA,-0.221
17,AATTAGTA,0.103
18,CAATCACG,0.296
19,AATGCTCA,0.0674
20,CAGAGTCG,0.324
21,ATTCTCTA,0.0286
22,CTGATTTA,0.238
23,TACTAGCA,0.0217
24,AATAGGAG,-0.113
25,AGAGACTA,0.347

row,Sequence,PBM E-score
1,CCTAGTCA,0.446
2,GCTCATCC,-0.0652
3,AGATTCGC,-0.0217
4,GAATCATA,0.464
5,ACCTGACT,0.44
6,GAAGTGCC,-0.336
7,ACGACTTG,0.17
8,ATGACTTA,0.475
9,ACATAGTC,0.386
10,AGACACTG,0.0291
11,CTTGATTC,0.324
12,ATTCATCG,0.205
13,CGATCGTA,0.05
14,ACTTACAT,-0.0151
15,CCTCAGTC,0.326
16,CACACCCA,0.0764
17,CCTGAGTA,0.234
18,ACGGCCTG,-0.12
19,CCACGTTC,-0.218
20,AATCACTA,0.373
21,AAAGTGAC,0.305
22,GGTGTCGA,0.046
23,CTTAGTTC,0.0883
24,GATTCAAA,0.371
25,AAGTCATG,0.465

row,Sequence,PBM E-score
1,AACGACTA,0.393
2,CCTGAGGC,-0.16
3,GATCATGC,0.134
4,GACCTGTA,-0.193
5,ACTCACCT,0.338
6,AGTCACCC,0.479
7,ATGAGTCG,0.474
8,GAGAGCGA,-0.0993
9,AAAGAGTA,0.0885
10,ATGGGGAC,-0.14
11,AGTCTTCC,0.432
12,ATAGAGTA,0.134
13,GAAGAGCC,-0.222
14,AGTCAAGC,0.358
15,CTTGAGTC,0.466
16,AGTCATCG,0.492
17,AAATGACC,-0.0187
18,GTCGACTA,0.335
19,CTGTCATA,0.0424
20,ATTGGGTA,-0.138
21,ATGACTGG,0.409
22,AGGACTAA,0.405
23,ATTAATCG,0.269
24,ACTAATCG,0.226
25,GGCTCACA,0.13
